# Data taken from PubChem BioAssay AID1159580 (chemical genetic matrix, 2015).
# Hit rate of the full screen: of about 5,500 compounds, about 2,000 (36%) were called active. About 18% were inconclusive and are not listed. Some of the results follow. A number with no mark means an inactive call. Cut-off read from the data, not from the text of the source: active = normalized growth mostly below about 0.91 (no sharp cut-off); inconclusive = no clear call, values can overlap the other calls; inactive = mostly above about 0.92.
# Assay: chemical genetic growth profiling, strain panel (AID 1159580);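 note: tested at 20 µM; growth read once vehicle control cultures reached saturation at 30 °C; 1 = growth at the plate median or of vehicle wells; lower values mean less growth of the strain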
# Conditions: S. cerevisiae deletion strains, growth OD
# [1] = locus YAL013W, strain DEP1, active compounds read low
# [2] = locus YAL040C, strain CLN3, active compounds read low
# [3] = locus YCL061C, strain MRC1 (second series), active compounds read low
# [4] = locus YDR150W, strain NUM1, active compounds read low
# [5] = locus YDR363W, strain ESC2, active compounds read low
# [6] = locus YER002W, strain NOP16, active compounds read low
# [7] = locus YMR263W, strain SAP30, active compounds read low
# [8] = locus YNL175C, strain NOP13, active compounds read low
# [9] = locus YNL197C, strain WHI3, active compounds read low
# [10] = locus YNL224C, strain SQS1, active compounds read low
# [11] = locus YOR083W, strain WHI5 (second series), active compounds read low
# [12] = locus YNL322C, strain KRE1, active compounds read low
compound,measurement,setting,value
NC(Cc1ccc(O)c(O)c1)C(=O)O (configuration not stated),normalized growth,[1],0.997
same,normalized growth,[2],1.02
same,normalized growth,[3],0.977
same,normalized growth,[4],0.955
same,normalized growth,[5],1.02
same,normalized growth,[6],1.01
same,normalized growth,[7],1.01
same,normalized growth,[8],1.01
same,normalized growth,[9],1.03
same,normalized growth,[10],1.01
same,normalized growth,[11],0.97
CC(Cc1ccc(O)c(O)c1)C(C)Cc1ccc(O)c(O)c1 (configuration not stated),normalized growth,[1],0.625 (active)
same,normalized growth,"locus YBR021W, strain FUR4, active compounds read low",0.952
same,normalized growth,"locus YBR229C, strain ROT2, active compounds read low",0.909 (active)
same,normalized growth,"locus YCL029C, strain bik1, active compounds read low",0.916
same,normalized growth,"locus YDL035C, strain GPR1, active compounds read low",0.774 (active)
same,normalized growth,"locus YDL074C, strain BRE1, active compounds read low",0.48 (active)
same,normalized growth,"locus YDL101C, strain DUN1, active compounds read low",0.522 (active)
same,normalized growth,"locus YDL185W, strain tfp1, active compounds read low",0.995
same,normalized growth,"locus YDL192W, strain arf1, active compounds read low",0.896 (active)
same,normalized growth,"locus YDR101C, strain arx1, active compounds read low",0.939
same,normalized growth,"locus YDR162C, strain NBP2, active compounds read low",0.428 (active)
same,normalized growth,"locus YDR318W, strain mcm21, active compounds read low",0.955
same,normalized growth,"locus YDR388W, active compounds read low",0.895 (active)
same,normalized growth,"locus YDR502C, strain sam2, active compounds read low",0.813 (active)
same,normalized growth,"locus YEL061C, strain CIN8, active compounds read low",0.681 (active)
same,normalized growth,"locus YER110C, active compounds read low",0.988
same,normalized growth,"locus YER155C, strain BEM2, active compounds read low",0.756 (active)
same,normalized growth,"locus YER167W, strain BCK2, active compounds read low",0.957
same,normalized growth,"locus YGL078C, strain dbp3, active compounds read low",0.999
same,normalized growth,"locus YGL086W, strain mad1, active compounds read low",0.909 (active)
same,normalized growth,"locus YGL248W, strain PDE1, active compounds read low",0.814 (active)
same,normalized growth,"locus YGR078C, strain PAC10, active compounds read low",0.818 (active)
same,normalized growth,"locus YGR135W, strain pre9, active compounds read low",0.854 (active)
same,normalized growth,"locus YGR229C, strain SMI1, active compounds read low",0.419 (active)
same,normalized growth,"locus YGR252W, strain gcn5, active compounds read low",0.792
same,normalized growth,"locus YHR030C, strain SLT2, active compounds read low",0.87 (active)
same,normalized growth,"locus YHR079C, strain IRE1 (second series), active compounds read low",0.904 (active)
same,normalized growth,"locus YHR094C, strain hxt1, active compounds read low",1.01
same,normalized growth,"locus YHR129C, strain ARP1, active compounds read low",0.73 (active)
same,normalized growth,"locus YHR200W, strain rpn10, active compounds read low",0.964
same,normalized growth,"locus YIL066C, strain RNR3, active compounds read low",0.61 (active)
same,normalized growth,"locus YIL073C, strain SPO22, active compounds read low",0.499 (active)
same,normalized growth,"locus YIL125W, strain kgd1, active compounds read low",1
same,normalized growth,"locus YIR030C, strain dcg1, active compounds read low",0.903 (active)
same,normalized growth,"locus YJL095W, strain BCK1, active compounds read low",0.113 (active)
same,normalized growth,"locus YJL134W, strain LCB3, active compounds read low",0.909 (active)
same,normalized growth,"locus YJL168C, strain set2, active compounds read low",0.983
same,normalized growth,"locus YJL187C, strain SWE1 (second series), active compounds read low",0.621 (active)
same,normalized growth,"locus YJR043C, strain POL32, active compounds read low",0.425 (active)
same,normalized growth,"locus YKL009W, strain mrt4, active compounds read low",0.993
same,normalized growth,"locus YKL068W, active compounds read low",1.01
same,normalized growth,"locus YKL085W, strain MDH1 (second series), active compounds read low",0.992
same,normalized growth,"locus YKL085W, strain MDH1, active compounds read low",0.992
same,normalized growth,"locus YKR001C, strain vps1, active compounds read low",0.882 (active)
same,normalized growth,"locus YLR039C, strain RIC1, active compounds read low",0.293 (active)
same,normalized growth,"locus YLR058C, strain SHM2, active compounds read low",0.643 (active)
same,normalized growth,"locus YLR102C, strain apc9, active compounds read low",1.01
same,normalized growth,"locus YLR262C, strain YPT6, active compounds read low",0.616
same,normalized growth,"locus YLR268W, strain sec22, active compounds read low",0.853 (active)
same,normalized growth,"locus YLR330W, strain CHS5, active compounds read low",0.82 (active)
same,normalized growth,"locus YLR342W, strain FKS1 (second series), active compounds read low",0.645 (active)
same,normalized growth,"locus YLR371W, strain rom2, active compounds read low",0.919
same,normalized growth,"locus YLR418C, strain cdc73, active compounds read low",0.673 (active)
same,normalized growth,"locus YML016C, strain PPZ1, active compounds read low",0.746 (active)
same,normalized growth,"locus YML032C, strain rad52, active compounds read low",0.927
same,normalized growth,"locus YML124C, strain tub3, active compounds read low",0.979
same,normalized growth,"locus YMR078C, strain ctf18, active compounds read low",0.973
same,normalized growth,"locus YMR223W, strain ubp8, active compounds read low",0.91
same,normalized growth,[7],0.455 (active)
same,normalized growth,"locus YMR307W, strain GAS1, active compounds read low",0.691
same,normalized growth,"locus YNL067W, strain RPL9B, active compounds read low",0.726 (active)
same,normalized growth,"locus YNL128W, strain TEP1, active compounds read low",0.816 (active)
same,normalized growth,"locus YNL233W, strain BNI4, active compounds read low",0.849 (active)
same,normalized growth,"locus YNL250W, strain rad50, active compounds read low",1.03
same,normalized growth,"locus YNL271C, strain bni1, active compounds read low",0.997
same,normalized growth,"locus YNL298W, strain CLA4, active compounds read low",0.981
same,normalized growth,"locus YNL307C, strain MCK1, active compounds read low",0.899 (active)
same,normalized growth,[12],0.522 (active)
same,normalized growth,"locus YNR052C, strain pop2, active compounds read low",0.927
same,normalized growth,"locus YOL012C, strain htz1",0.299
same,normalized growth,"locus YOL147C, strain pex11, active compounds read low",0.936
same,normalized growth,"locus YOR061W, strain CKA2, active compounds read low",0.871 (active)
same,normalized growth,"locus YOR069W, strain VPS5, active compounds read low",0.858 (active)
same,normalized growth,"locus YOR136W, strain idh2, active compounds read low",1.01
same,normalized growth,"locus YOR144C, strain elg1, active compounds read low",0.95
same,normalized growth,"locus YOR184W, strain ser1, active compounds read low",0.784 (active)
same,normalized growth,"locus YOR316C, strain cot1, active compounds read low",0.999
same,normalized growth,"locus YPR119W, strain clb2, active compounds read low",1.01
same,normalized growth,"locus YPR141C, strain kar3, active compounds read low",1.01
same,normalized growth,"locus YPR163C, strain tif3, active compounds read low",0.982
same,normalized growth,"locus YPR167C, strain met16, active compounds read low",0.952
same,normalized growth,"strain wtn01, active compounds read low",0.892 (active)
CC(N)[C@H](O)c1ccc(O)c(O)c1 (some centres not stated),normalized growth,[1],0.998
same,normalized growth,[2],1.05
same,normalized growth,[3],0.993
same,normalized growth,[4],0.995
same,normalized growth,[5],0.989
same,normalized growth,[6],1
same,normalized growth,"locus YJR075W, strain HOC1, active compounds read low",0.983
same,normalized growth,"locus YNL153C, strain GIM3, active compounds read low",0.986
same,normalized growth,[8],1.01
same,normalized growth,[9],1.01
same,normalized growth,[10],0.992
same,normalized growth,[12],1.01
same,normalized growth,[11],0.988
same,normalized growth,"locus YPL055C, strain LGE1, active compounds read low",1
